Assay outcomes (PubChem)
Most compounds without a hit are left out; they make up all but 4.4% or so of the library.
Cav3 T inh: inhibitors of human Cav3.2 T-type calcium channel. O95180. 100,000 compounds, 4% hits. Cav3.2-expressing cells, Fluo-4 calcium fluorescence FDSS; active compounds read low. B-score at 10 µM. AID 449739;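 active = single-dose well whose peak fluorescence ratio is a statistical outlier from its plate by either plate-standardised score or position-corrected B-score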
IL1B cytotox: toxic to HUVEC cells under IL-1B stimulation; HUVEC cell count loss, Hoechst imaging, IL-1B stimulated; cell count reduction, % at 2 µM; 94,000 compounds, 0.41% hits; AID 845;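 active = cell count reduction more than 3 SD above the screen-wide mean, cut at about 70% in these data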
IL1B NFkB inh: blocks IL-1B driven NFkB nuclear translocation in HUVEC cells. 94,000 compounds, 0.43% hits. inhibition, % at 2 µM. HUVEC IL-1B NFkB p65 nuclear translocation imaging. AID 796;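 active = inhibition above about 30% together with a positive call from visual inspection of the well image, limit read from the data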;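 note: nuclear over cytoplasmic p65 intensity ratio measured by imaging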
IL1B NFkB pot: enhances IL-1B driven NFkB nuclear translocation | HUVEC IL-1B NFkB p65 nuclear translocation imaging | activation, % at 2 µM | 94,000 compounds, 0.3% hits;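 active = activation above 40%, about the mean plus 3 SD, also judged a hit on visual image review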;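 note: percent activation is computed from the nuclear over cytoplasmic p65 intensity ratio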
Numbers stand for hits; 0 = inactive; - = no result given.

SMILES	Cav3 T inh	IL1B cytotox	IL1B NFkB inh	IL1B NFkB pot
CCc1ccc(C(C)NC(=O)c2ccc(F)cc2)cc1 (stereo not drawn)	-4.1	0	0	0
CN1C(=O)C2(c3ccccc31)N(C)CC(c1ccccn1)C21SC(=S)N(Cc2ccco2)C1=O (stereo not drawn)	-4.7	0	0	0
COc1ccc(NS(=O)(=O)c2ccc(OCC(=O)N3CCOCC3)cc2)cc1	0	0	30.8	0
Cc1noc(C)c1COc1cccc(C(=O)NCc2ccccc2Cl)c1	0	0	0	0
Nc1c(C(=O)C2CC2)sc2nc(-c3ccccc3)cc(C(F)(F)F)c12	-6.2	0	0	0
COc1ccc(OCc2cccc(C(=O)Nn3cc([N+](=O)[O-])cn3)c2)cc1	0	0	0	0
CCOc1ccc(C(CC(=O)O)NC(=O)c2ccco2)cc1OC (stereo not drawn)	0	0	0	0
COc1ccccc1CCNCc1ccc(OC)c(OCc2ccccc2)c1	-4.8	0	0	0
CC(C)(C)N(Cc1ccccc1)C(=O)c1ccc2c(c1)OCCO2	-4.32	0	0	0
CCn1c(SCC(=O)Nc2ccc3c(c2)oc2ccccc23)nnc1-c1ccc(N)cc1	0	0	0	0
CCOC(=O)C1=C(C)N(Cc2ccccc2)C(=O)NC1c1ccc(OC)cc1 (stereo not drawn)	-5.83	0	0	0
Cc1ccc(/C=C2\CCC3=C2OC(N)=C(C#N)C3c2ccc(C)cc2)cc1 (stereo not drawn)	-6.52	0	0	0
CSc1ccc(-c2nnn(Cc3ccc(Br)cc3)n2)cc1	0	0	0	58
CCCCN1CC(C(=O)NCc2ccc(C)cc2)CC1=O (stereo not drawn)	0	0	0	0
COc1cccc(-c2cnc(NCc3cc(Cl)ccc3O)n2C)c1	-4.28	0	0	0
Cc1cc(NS(=O)(=O)c2ccc(NC(=O)COc3ccccc3C(C)C)cc2)no1	0	0	0	0
COc1ccc(OCc2nc3ccccc3[nH]2)cc1	0	0	0	0
CCOC(=O)/C=c1\s/c(=C\c2ccc3c(c2)OCCO3)c(=O)n1CC(=O)NCC1CCCO1 (stereo not drawn)	0	0	0	0
CCN(CC)S(=O)(=O)c1cccc(C(=O)Nc2cc(C)cc(C)c2)c1	-3.4	0	0	0
CCS(=O)(=O)c1ccc2oc(SCC(=O)NC34CC5CC(CC(C5)C3)C4)nc2c1	-7.16	0	0	0
O=C(Nc1ccc2c(c1)OCO2)C(c1ccc(Cl)cc1)N1CCN(C(=O)c2ccco2)CC1 (stereo not drawn)	-4.3	0	0	0
Cc1nn(C(C)C(=O)N2CCc3ccccc32)c(C)c1[N+](=O)[O-] (stereo not drawn)	0	0	0	0
CCN1CCc2c(C#N)c(N3CCCCC3)nc(NCc3ccccc3)c2C1	0	0	0	0
CC(Sc1ccc(Cl)cc1)C(=O)NCc1ccc2c(c1)OCO2 (stereo not drawn)	-5.8	0	0	0
O=C1CC(N(Cc2ccco2)C(=O)Nc2ccc(F)cc2)C(=O)N1c1ccc(F)cc1 (stereo not drawn)	0	0	0	0
SMILES	Cav3 T inh	IL1B cytotox	IL1B NFkB inh	IL1B NFkB pot
O=C(Cn1ncc2c1-c1ccccc1OC2)Nc1cccc(Cl)c1	-5	0	0	0
Cc1nc2ccccc2c(=O)n1NC(=O)c1c(O)c2c(n(CC(C)C)c1=O)CCCC2	-11	0	0	0
FC(F)(F)c1cccc(NC(=S)N2CCN(c3cccc(C(F)(F)F)c3)CC2)c1	0	0	0	0
Cc1ccc(N(C(C)C(=O)O)S(=O)(=O)c2c(C)n[nH]c2C)cc1 (stereo not drawn)	0	0	0	0
COc1cc(NC(=O)NCc2ccncc2)cc(OC)c1OC	0	0	0	0
CC(C)Sc1nnc([C@H](Cc2c[nH]c3ccccc23)NC(=O)OC(C)(C)C)o1	-4.11	0	0	0
CN(C)CCCOC(=O)Cc1ccc(Cl)cc1	0	0	0	0
CCC1CCc2c(sc3nc(SCC(=O)NCc4ccco4)n(-c4ccccc4)c(=O)c23)C1 (stereo not drawn)	0	0	0	0
COc1ccc(C2=NOC(C(=O)NCc3ccccc3)C2)cc1 (stereo not drawn)	-	0	0	0
O=C1C=C(N2CCOCC2)CCC1	0	-	-	-
Cn1c(=O)[nH]c(=O)c2c1nc(N1CCOCC1)n2CCSc1ncccn1	-	0	0	0
CCn1c(CNc2ccc(C(=O)O)cc2)nc2ccccc21	0	0	0	0
O=C(O)c1cc(S(=O)(=O)NCc2ccco2)c(Cl)cc1Cl	0	0	0	0
OC1(c2ccccc2)C/C(=N\n2cnnc2)C=C1c1ccccc1 (stereo not drawn)	0	0	0	0
Clc1ccc(SCc2nc3ccccc3[nH]2)cc1	-4.5	0	0	0
COc1ccc(-n2c(N)c(C(=O)NCC3CCCO3)c3nc4ccccc4nc32)c(OC)c1 (stereo not drawn)	-8	0	0	0
c1ccc2cc(OCc3nc4ccccc4[nH]3)ccc2c1	-5.9	0	0	0
Cc1ccc2[nH]c(C(=O)O)c(NC(=O)CN3CCN(c4cccc(C)c4C)CC3)c2c1	-4.95	0	0	0
CC(Sc1ccc(Cl)cc1)C(=O)Nc1ccc2c(c1)OCO2 (stereo not drawn)	-5.8	0	0	0
CCOc1ccc(C(C)=O)cc1COc1ccc(-n2cnnn2)cc1	0	-	-	-
COc1ccc(-n2c(Cc3cccn3C)nnc2SCC(=O)Nc2ccc(F)cc2)cc1	-8.58	-	-	-
COC(=O)[C@@H]1C[C@@]2(O)[C@H](O)[C@H](O)[C@H](O)C[C@H]2N1Cc1ccc(-c2ccccc2)cc1	0	-	-	-
CC1CCN(S(=O)(=O)c2cccc(C(=O)NCc3ccco3)c2)CC1	-	0	0	0
Cc1cccc2cc(CN(Cc3ccc(F)cc3)C(=O)C(F)(F)F)c3nnnn3c12	0	0	0	0
COc1ccc(NC(=O)CSc2nnc(Cc3cccn3C)n2-c2ccc(F)cc2)cc1	0	0	0	0
SMILES	Cav3 T inh	IL1B cytotox	IL1B NFkB inh	IL1B NFkB pot
O=C(Nc1ccc2c(c1)OCO2)Nc1ccc(Cl)cc1Cl	0	0	0	0
Cc1ccc(C)c(CN2CCCN(C(=O)Cn3ncc4c3-c3ccccc3OC4)C2)c1	-6	0	0	0
COc1ccc(Cl)cc1C(=O)N1CCN(c2ccccn2)CC1	0	0	0	0
CCCCCCc1nc2ccccc2c(=O)n1NC(=O)c1c(O)c2c(n(CC(C)C)c1=O)CCCC2	0	0	0	0
O=C1C2C3CCCC3=C3CCCC3C2C(=O)N1c1ccccc1 (stereo not drawn)	0	0	0	0
COc1ccc(-n2cnnc2SCC(=O)c2cc(C)n(Cc3cccs3)c2C)cc1	-5.4	0	0	0
CCCCS(=O)(=O)/C=C\C=C/S(=O)(=O)CCCC	-	0	95	0
O=C1CCCC(=O)C1=Cc1c[nH]c2ccccc12	0	0	0	0
O=C(CN1C(=O)c2ccccc2S1(=O)=O)c1ccccc1	0	0	0	0
